PubChem BioAssay (NCI)
Compounds without any hit were thinned out: in the full panel of roughly 79,000, 15% have a hit. A number with no mark means an inactive call. The source made the active and inactive calls. Rule as the data show it: active = growth inhibition above about 70%; inactive = the rest.

Experiments:
[1] = NCI Yeast Anticancer Drug Screen. Data for the rad52 strain (AID 147);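 also: 0% = growth of vehicle-treated control cultures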; conditions: S. cerevisiae rad52 mutant growth inhibition, stronger effect = higher value
In short: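 Vehicle-treated cultures served as the reference for growth inhibition of compound-exposed yeast bearing a DNA repair mutation.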

[2] = NCI Yeast Anticancer Drug Screen. Data for the wt1 strain (AID 149);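 also: 0% = growth of vehicle-treated wt1 cultures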; conditions: S. cerevisiae wt1 strain (SPY 50644) growth inhibition, stronger effect = higher value
In short: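 Yeast wt1 strain exposed to compounds; growth inhibition measured relative to vehicle-treated controls.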

[3] = NCI Yeast Anticancer Drug Screen. Data for the mgt1 strain (AID 153); conditions: S. cerevisiae mgt1 mutant growth inhibition, stronger effect = higher value
In short: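 mgt1 strain exposed; growth vs vehicle control recorded as inhibition.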

[4] = NCI Yeast Anticancer Drug Screen. Data for the rad50 strain (AID 155);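 also: 0% = growth of vehicle-only cultures of the same strain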; conditions: S. cerevisiae rad50 strain growth inhibition, stronger effect = higher value
In short: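 Yeast carrying a defined DNA repair defect were exposed to test compounds, and growth was compared with vehicle-treated controls to give percent inhibition.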

[5] = NCI Yeast Anticancer Drug Screen. Data for the mec2-1 strain (AID 157); conditions: S. cerevisiae mec2-1 strain, stronger effect = higher value
In short: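 Vehicle-treated cultures served as reference for growth inhibition of compound-exposed mec2-1 yeast.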

[6] = NCI Yeast Anticancer Drug Screen. Data for the rad14 strain (AID 159);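 also: 0% = growth of vehicle-treated control cultures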; conditions: S. cerevisiae rad14 strain growth inhibition, stronger effect = higher value
In short: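 Yeast cells carrying a defined DNA-repair defect were exposed to compounds, and growth inhibition was calculated relative to vehicle-treated control cultures.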

[7] = NCI Yeast Anticancer Drug Screen. Data for the sgs1 mgt1 strain (AID 161);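 also: 0% = growth of cultures given vehicle only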; conditions: S. cerevisiae sgs1 mgt1 strain, stronger effect = higher value
In short: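 Genetically altered yeast, compound exposure, growth inhibition relative to vehicle.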

[8] = NCI Yeast Anticancer Drug Screen. Data for the CLN2oe strain (AID 163);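 also: 0% = growth of vehicle-only control cultures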; conditions: S. cerevisiae CLN2oe strain, stronger effect = higher value
In short: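 Inhibition relative to vehicle-treated yeast is reported. Cells: strain with genetic alteration in cell-cycle control, grown with compound.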

[9] = NCI Yeast Anticancer Drug Screen. Data for the cln2 rad14 strain (AID 165);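 also: 0% = growth equal to vehicle treated cultures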; conditions: S. cerevisiae cln2 rad14 strain, stronger effect = higher value
In short: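 Each compound was tested on cln2 rad14 yeast. Inhibition of growth was calculated against vehicle-exposed controls.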

[10] = NCI Yeast Anticancer Drug Screen. Data for the bub3 strain (AID 167); conditions: S. cerevisiae bub3 mutant strain, stronger effect = higher value
In short: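 Compounds were applied to a genetically altered yeast strain carrying a cell-cycle control defect. Growth inhibition was scored against vehicle-treated controls.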

[11] = NCI Yeast Anticancer Drug Screen. Data for the wt2 strain (AID 169);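 also: 0% = growth of vehicle-treated yeast cultures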; conditions: S. cerevisiae wt2 strain growth inhibition, stronger effect = higher value
In short: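 Inhibition of yeast growth was determined after compound treatment, normalised to controls receiving only vehicle.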

[12] = NCI Yeast Anticancer Drug Screen. Data for the mlh1 strain (AID 171);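 also: 0% = growth of vehicle-treated control cultures of the same strain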; conditions: S. cerevisiae mlh1 strain growth inhibition, stronger effect = higher value
In short: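 Vehicle-normalised growth inhibition of a repair- or checkpoint-altered yeast strain following compound treatment.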

[13] = NCI Yeast Anticancer Drug Screen. Data for the sgs1 strain (AID 173);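 also: 0% = growth of vehicle-only control cultures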; conditions: S. cerevisiae sgs1 mutant, stronger effect = higher value
In short: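 Screen format: yeast with repair or checkpoint alterations, compound exposure, growth read relative to vehicle.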

[14] = NCI Yeast Anticancer Drug Screen. Data for the mlh1 rad18 strain (AID 175); conditions: S. cerevisiae mlh1 rad18 strain growth inhibition, stronger effect = higher value
In short: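 Vehicle-treated cultures served as the reference for growth inhibition in a yeast strain carrying DNA damage repair alterations exposed to each compound.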

[15] = at 5.0 µM (retest, dose inferred, filed as 0.5)
[16] = at 50.0 µM (retest, dose inferred, filed as 5.0)

Nc1ccn(C2OC(CO)C3[O][Sn]([c]4ccccc4)([c]4ccccc4)[O]C32)c(=O)n1 (stereo not drawn)
growth inhibition ([1]; at 1.2 µM): 3%
growth inhibition ([1]; at 3.7 µM): 3%
growth inhibition ([1]; at 11.0 µM): 21%
growth inhibition ([1]; at 33.0 µM): 46%
growth inhibition ([1]; at 100.0 µM): 84% (active)
growth inhibition ([2]; at 1.2 µM): -1%
growth inhibition ([2]; at 3.7 µM): -1%
growth inhibition ([2]; at 11.0 µM): 1%
growth inhibition ([2]; at 33.0 µM): 9%
growth inhibition ([2]; at 100.0 µM): 53%
growth inhibition ([3]; at 1.2 µM): 7%
growth inhibition ([3]; at 3.7 µM): 3%
growth inhibition ([3]; at 11.0 µM): -3%
growth inhibition ([3]; at 33.0 µM): 30%
growth inhibition ([3]; at 100.0 µM): 85% (active)
growth inhibition ([4]; at 1.2 µM): 4%
growth inhibition ([4]; at 3.7 µM): -1%
growth inhibition [4, 15]: -5%
growth inhibition ([4]; at 11.0 µM): 26%
growth inhibition ([4]; at 33.0 µM): 61%
growth inhibition [4, 16]: 51%
growth inhibition ([4]; at 50.0 µM): 95.4% (active)
growth inhibition ([4]; at 100.0 µM): 84% (active)
growth inhibition ([5]; at 1.2 µM): 0%
growth inhibition ([5]; at 3.7 µM): 3%
growth inhibition [5, 15]: -6%
growth inhibition ([5]; at 11.0 µM): 4%
growth inhibition ([5]; at 33.0 µM): 17%
growth inhibition [5, 16]: 34%
growth inhibition ([5]; at 50.0 µM): 95.5% (active)
growth inhibition ([5]; at 100.0 µM): 52%
growth inhibition ([6]; at 1.2 µM): 1%
growth inhibition ([6]; at 3.7 µM): 1%
growth inhibition ([6]; at 11.0 µM): 3%
growth inhibition ([6]; at 33.0 µM): 22%
growth inhibition ([6]; at 100.0 µM): 78% (active)
growth inhibition [7, 15]: -12%
growth inhibition [7, 16]: 65%
growth inhibition ([7]; at 50.0 µM): 86.2% (active)
growth inhibition ([8]; at 1.2 µM): 1%
growth inhibition ([8]; at 3.7 µM): -1%
growth inhibition ([8]; at 11.0 µM): 9%
growth inhibition ([8]; at 33.0 µM): 11%
growth inhibition ([8]; at 100.0 µM): 60%
growth inhibition [9, 15]: -26%
growth inhibition [9, 16]: -9%
growth inhibition ([9]; at 50.0 µM): 92.1% (active)
growth inhibition ([10]; at 1.2 µM): 1%
growth inhibition ([10]; at 3.7 µM): 1%
growth inhibition [10, 15]: -18%
growth inhibition ([10]; at 11.0 µM): 3%
growth inhibition ([10]; at 33.0 µM): 19%
growth inhibition [10, 16]: 41%
growth inhibition ([10]; at 50.0 µM): 95.9% (active)
growth inhibition ([10]; at 100.0 µM): 75% (active)
growth inhibition ([11]; at 1.2 µM): 0%
growth inhibition ([11]; at 3.7 µM): 0%
growth inhibition ([11]; at 11.0 µM): 5%
growth inhibition ([11]; at 33.0 µM): 31%
growth inhibition ([11]; at 100.0 µM): 79% (active)
growth inhibition ([12]; at 1.2 µM): -1%
growth inhibition ([12]; at 3.7 µM): 0%
growth inhibition ([12]; at 11.0 µM): 6%
growth inhibition ([12]; at 33.0 µM): 33%
growth inhibition ([12]; at 100.0 µM): 70% (active)
growth inhibition ([13]; at 1.2 µM): 0%
growth inhibition ([13]; at 3.7 µM): 0%
growth inhibition ([13]; at 11.0 µM): 9%
growth inhibition ([13]; at 33.0 µM): 44%
growth inhibition ([13]; at 100.0 µM): 89% (active)
growth inhibition [14, 15]: -22%
growth inhibition [14, 16]: 87% (active)
growth inhibition ([14]; at 50.0 µM): 95.2% (active)
